About 64,000 (15%) of roughly 420,000 compounds were called active. Roughly 27% stayed inconclusive and do not appear here. The call rests on the fitted dose curve; in most records, active means well fitted inhibition curve with a large enough effect; inconclusive means small, poorly fitted or top-dose-only effect; inactive means flat fitted curve, though single readings scatter. The list is a sample of the results. Where a call stands in place of a potency, no number is given.
Test: qHTS for Inhibitors of human tyrosyl-DNA phosphodiesterase 1 (TDP1): qHTS in cells in absence of CPT; further: nearly all actives have a fitted effect of over 55% in size
Conditions: DT40 Tdp1-/- hTDP1 cells, no CPT, ATP luminescence, 48 h; activity change, negative = growth inhibition: at 46.2 µM (top of the series)
Text: Human tyrosyl-DNA phosphodiesterase 1 (TDP1) is a novel repair gene, and we propose to use it as a new target for anticancer drug development. TDP1 is not an essential protein, but under treatment with topoisomerase I poison (camptothecin: CPT), TDP1 works as a critical factor for cell survival. To directly identify novel TDP1 inhibitors active in a cellular environment, we have knocked-out the Tdp1 gene in chicken DT40 cells (Tdp1-/-) and generated a complemented counterpart cells that contains a stable transfection of the human TDP1 gene (Tdp1-/-;hTDP1 cells). For the primary screen, Tdp1-/-;hTDP1 cells will be exposed to small molecules in the presence or absence of CPT, and their growth kinetics will be evaluated after 48 hours by measuring ATP activity. […] The hit compounds will then be evaluated in the presence or absence of CPT using Tdp1-/- cells. […] In tertiary assays, biochemical gel-based assays will be used to assess whether the hit compounds specifically target TDP1.
To this end, we have screened this cell line against the MLSMR in two primary screens. In one screen we add CPT and in the other we screen in the absence of CPT; this AID represents the screen where CPT was absent.
NIH Chemical Genomics Center [NCGC]
NIH Molecular Libraries Probe Centers Network [MLPCN]
Assay Submitter (PI): Yves Pommier, NCI
DT40-hTDP1 cells without 20 nM Camptothecin (add 20 microL of DMSO in 1 L of cell culture medium) were dispensed at 400 cells/5microL/well in tissue culture treated 1536-well white wall/solid bottom assay plates (Greiner Bio-One North America, NC, U.S.A.) using a Multidrop Combi 8 channel dispenser (Thermo Fisher, Waltham, MA, USA). 23 nL compounds and controls were transferred using the pin tool (Kalypsys, San Diego, CA, USA) to the assay plates. The assay plates were then incubated at 37 masculineC for a minimum 48 hr. Three microL of Cell Titer Glo solution was added to the plates and incubated at RT in dark for 30 min. Luminescence was read using ViewLux (Perkin Elmer) with 1 sec exposure slow speed, high gain and 2x binning.
Potency means the concentration at half of the fitted maximal effect.

Row | Structure (SMILES) | Potency | activity change, negative = growth inhibition
1 | CCCCN(C(=O)c1cccc(N2C(=O)c3ccccc3C2=O)c1)c1c(N)n(CCCC)c(=O)[nH]c1=O | inactive | –
2 | CCOC(=O)N1CCC(=NNC(N)=O)CC1 | inactive | –
3 | CC[n+]1c(C)n(-c2ccccc2)c2ccc(NC(C)=O)cc21 | 2.59 µM (active) | –
4 | Cn1cc([N+](=O)[O-])c(C(=O)Nc2ccc3c(c2)OCCO3)n1 | inactive | –
5 | COc1ccc(CCNC(=O)C(=O)NCC2OCCN2S(=O)(=O)c2ccc(F)cc2)cc1OC (stereo not drawn) | inactive | –
6 | Cc1ccc(OCCCC(=O)N2CCOCC2)c(C)c1 | inactive | –
7 | C/C=C(/C)C(=O)OC1Cc2c(ccc3ccc(=O)oc23)OC1(C)C (stereo not drawn) | inactive | –
8 | COc1ccccc1NC1=NC2(CCCC2)N=C(N)N1 | inactive | –
9 | Cc1nn(-c2ccccc2)c(C)c1C(=O)OCC(=O)NC(=O)NC1CCCCC1 | 29.1 µM (active) | –
10 | CC1(OC(=O)CCc2ccccc2)C(=O)C=C2C=C(c3ccc(C#N)cc3)N(CCc3ccccn3)C=C2C1=O (stereo not drawn) | inactive | –
11 | Cc1ccc2c(Cl)c(C(=O)Nc3nn[nH]n3)sc2c1 | inactive | –
12 | COc1cccc(C(=O)N2CCCC(CCC(=O)NCc3ccc(F)c(F)c3)C2)c1 (stereo not drawn) | inactive | –
13 | Cc1ccc2nsnc2c1S(=O)(=O)N1CCCC1C(=O)O (stereo not drawn) | inactive | –
14 | COc1ccc(Nc2cc(=O)n(-c3ccccc3)c3c2c(=O)n(C)c(=O)n3C)cc1 | inactive | –
15 | COc1cc(/C=C/C(=O)O)cc(S(=O)(=O)Nc2ccccc2C(=O)NCCc2ccccc2)c1OC | inactive | –
16 | CCS(=O)(=O)N1CCN(C(=O)c2cccs2)CC1 | inactive | –
17 | CC(=O)Nc1cc(C(=O)NCc2ccc(F)cc2)ccc1Sc1ccc(F)cc1 | inactive | –
18 | CCOc1ccc(/C=N/NC(=O)CSc2ccccn2)cc1O | inactive | –
19 | Nc1nc(SCC(=O)NNc2c(Cl)cc(Cl)cc2Cl)n[nH]1 | inactive | –
20 | CC(=O)c1c(C)[nH]c(C(=O)NCc2ccc(C)cc2)c1C | inactive | –
21 | O=C(O)Cc1sc(-c2ccccc2)nc1-c1cccs1 | inactive | –
22 | COc1cccc(NC(=O)CSc2nnc(C3CCCCC3)n2N)c1 | inactive | –
23 | COC(=O)c1sc(N)c(C(=O)OC)c1COC(=O)CNS(=O)(=O)c1ccc(C)cc1 | inactive | –
24 | COc1ccc(CCNC(=O)CCc2ccccc2O)cc1OC | inactive | –
25 | COc1ccc(-c2cn3c(C)c(C(=O)Nc4cc(C)cc(C)c4)sc3n2)cc1 | 16.4 µM (active) | –
26 | CC1CCCN(C(=O)c2cc(-c3ccco3)nc3ccccc23)C1 (stereo not drawn) | inactive | –

Row | Structure (SMILES) | Potency | activity change, negative = growth inhibition
27 | COc1ccc2c(C)cc3nnnn3c2c1 | inactive | –
28 | COc1ccc(C)cc1NC(=S)N1CCOCC1 | inactive | –
29 | COc1ccc(CN(C(=O)CSc2nnc(-c3ccc(OC)c(OC)c3)o2)c2ccc(F)cc2)cc1 | 23.1 µM (active) | –
30 | O=C(Nc1ccccc1Cl)Nn1cnnc1 | inactive | –
31 | Brc1ccc2ncnc(NCc3cccnc3)c2c1 | 20.6 µM (active) | –
32 | O=C(COC(=O)CCCSc1nc2ccccc2[nH]1)Nc1ccc(Oc2ccccc2)cc1 | inactive | –
33 | COCCNc1cc(NCCOC)c([N+](=O)[O-])cc1[N+](=O)[O-] | inactive | –
34 | COC(=O)C1=C(C)NC(=S)NC1c1ccc(OCC(=O)N2CC(C)OC(C)C2)c(OC)c1 (stereo not drawn) | inactive | –
35 | O=C(CCN1C(=O)c2ccccc2C1=O)Nc1ccncc1 | inactive | –
36 | Cc1cc(F)ccc1NS(=O)(=O)c1ccc(-n2cccn2)cc1 | 16.4 µM (active) | –
37 | O=C(Oc1ccc([N+](=O)[O-])cc1)c1ccc2ccccc2n1 | inactive | –
38 | O=C(NCc1ccccn1)C1CCN(S(=O)(=O)c2ccc(Br)cc2)CC1 | inactive | –
39 | O=c1[nH]c2ccc(S(=O)(=O)N3CCCC3)cc2[nH]1 | inactive | –
40 | O=C(NC1=CC(=O)c2ccccc2C1=O)c1ccccc1 | 1.16 µM (active) | –
41 | Cn1c(=O)c2cn(-c3cccc4ccccc34)cc2n(C)c1=O | 25.9 µM (active) | –
42 | CCOc1c(OC)cc(C2C(C#N)=C(N)Oc3n[nH]c(-c4ccncc4)c32)cc1OC (stereo not drawn) | inactive | –
43 | COc1ccc(N2C(=O)CCC(C(=O)Nc3ccccn3)C2c2ccc(OC)c(OC)c2)cc1 (stereo not drawn) | inactive | –
44 | C/C=C/NNC(=O)Cc1ccc(OC)cc1 | 5.62 µM (active) | –
45 | Cc1nnc(SC(C)C(=O)c2c[nH]c3ccccc23)n1C1CC1 (stereo not drawn) | inactive | –
46 | C=CCN(CC=C)CCOc1ccccc1[N+](=O)[O-] | inactive | –
47 | CCN(CC)c1ccc(S(=O)(=O)N2CCOCC2)cc1NC(=O)CSc1cccc[n+]1[O-] | inactive | –
48 | N#CC1=C(N)Oc2c(sc3ccccc23)C1c1ccco1 (stereo not drawn) | 5.17 µM (active) | –
49 | COc1ccc(OC)c(S(=O)(=O)Nc2ccccc2F)c1 | inactive | –
50 | Cn1nc(C(F)(F)F)c2cc(NC(=O)OCC(C)(C)C)sc21 | inactive | –
51 | CC(=O)Nc1ccc(OCC(=O)NCc2ccc(C)cc2)cc1 | inactive | –
52 | CCOC(=O)c1c(C)n(S(=O)(=O)c2ccc(C)cc2C)c2ccc(NS(=O)(=O)c3ccc(C)cc3C)cc12 | 20.6 µM (active) | –

Row | Structure (SMILES) | Potency | activity change, negative = growth inhibition
53 | Nc1nc(/C(=C/CC(=O)O)C(=O)N[C@@H]2C(=O)N3C(C(=O)O)=CCS[C@H]23)cs1 | inactive | –
54 | Cc1nc2ccccc2cc1OCc1ccc(F)cc1 | 11.6 µM (active) | –
55 | CCCCCCCCCCCC(=O)O[C@H](CC(=O)O)C[N+](C)(C)C | inactive | –
56 | O=C(CCCOc1ccccc1)NCc1ccco1 | inactive | –
57 | Cc1ccc(C(=O)N/C(=C\c2cccs2)C(=O)NCCc2ccccn2)cc1C | inactive | –
58 | CCCS(=O)(=O)N1CCC(n2c(C(F)(F)F)nc3cccnc32)CC1 | 5.17 µM (active) | –
59 | COc1ccc(-c2cc3ccc(OCc4nn[nH]n4)cc3oc2=O)cc1 | inactive | –
60 | COc1cccc(/C=N/NC(=O)C(=O)N2CCCC2)c1 | inactive | –
61 | CCOC(=O)N1CCN(c2c(NCCN3CCN(c4ccccc4F)CC3)c(=O)c2=O)CC1 | inactive | –
62 | COc1ccc(NC2CCCN(C(=O)c3ccccc3-c3ncc[nH]3)C2)cc1 (stereo not drawn) | inactive | –
63 | Cc1ccc(C(=O)NC2CCN(C(=O)N3CCOCC3)CC2)cc1 | inactive | –
64 | Cc1cccc(CSc2nnc(Cn3c(=O)sc4ccccc43)n2C)c1 | inactive | –
65 | CC(=O)c1ccc(S(=O)(=O)NCCC(=O)N2CCN(c3ccccn3)CC2)cc1 | inactive | –
66 | CCCCCCCC/C=C\CCCCCCCC(=O)OC[C@H](CO)OC(C)=O | – | -8.7% [at 4.12 µM] (inactive)
67 | CC(C)(C)C(=O)CSc1nc2ccccc2o1 | inactive | –
68 | CCOC(=O)[C@]12CCCC=C1N(CCC1=CCCCC1)C(=O)[C@H](CC(=O)N1CCOCC1)C2 | 16.4 µM (active) | –
69 | O=C(COc1ccccc1)NCc1ccc2c(c1)OCO2 | inactive | –
70 | CC(=O)c1ccc(N2CCN(c3nc4c(S(=O)(=O)c5ccccc5)nnn4c4ccc(Cl)cc34)CC2)cc1 | inactive | –
71 | Cc1cc(=O)oc2c3c(cc(OCC(=O)NCCC(=O)N[C@@H](C)C(=O)O)c12)OC(C)(C)CC3 | inactive | –
72 | CC(C)OC(=O)c1cc(NC(=O)C2C3CCC(O3)C2C(=O)O)cc(C(=O)OC(C)C)c1 (stereo not drawn) | inactive | –
73 | CCOC(=O)N1CCN(C(c2cccnc2)c2ccc3cccnc3c2O)CC1 (stereo not drawn) | 1.64 µM (active) | –
74 | O=C(NCC1Cc2cc(F)cc(-c3cnccn3)c2O1)C1COc2ccccc2O1 (stereo not drawn) | inactive | –
75 | COc1ccc(Cl)cc1NC(=O)CN(C)C(=O)c1cc(-c2cccs2)nn1-c1ccccc1 | 18.4 µM (active) | –
76 | CC1(C)CN(CCc2ccccc2)C(=O)[C@H]1CC(=O)Nc1ccc(Br)cc1 | inactive | –
77 | COc1ccccc1C(=O)NC(CCSC)C(=O)NNC(=O)c1ccccc1C (stereo not drawn) | inactive | –
78 | COc1cccc2[nH]c(C(=O)NCCc3ccccc3)cc12 | inactive | –

Row | Structure (SMILES) | Potency | activity change, negative = growth inhibition
79 | COc1ccc(CNC(=O)c2nnn(CC(=O)Nc3cc(C)cc(C)c3)c2N)cc1 | inactive | –
80 | CCC(C)(C(=O)NC1CCCC1)N(C(=O)CNC(C)=O)c1ccc(C)cc1 (stereo not drawn) | inactive | –
81 | Cc1ccccc1NC(=O)Cc1nc(COC(=O)CNC(=O)c2ccc(Cl)cc2Cl)cs1 | inactive | –
82 | CCOC(=O)c1ccc(NC(=O)Cn2c(=O)cc(C)c3c(C)nn(-c4cccc(F)c4)c32)cc1 | 18.4 µM (active) | –
83 | Cn1c(SCC(=O)N2CCCc3ccccc32)nc2ccccc2c1=O | 9.2 µM (active) | –
84 | O=C(CSc1nnc(-c2cccs2)n1-c1ccccc1)NCc1ccco1 | inactive | –
85 | CC(OC(=O)CN1C(=O)c2ccccc2C1=O)C(=O)c1ccccc1 (stereo not drawn) | inactive | –
86 | O=C(Cn1c(=O)n(Cc2ccco2)c(=O)c2ccccc21)NCC1CCCO1 (stereo not drawn) | inactive | –
87 | COc1cccc(C(=O)Nc2cccnc2)c1OC | inactive | –
88 | Cc1ccc(NC(=S)NC(NC(=O)Cc2cccc3ccccc23)C(Cl)(Cl)Cl)cc1 (stereo not drawn) | inactive | –
89 | O=C(NC1CC(=O)N(c2ccc(F)cc2)C1)C1CCCCC1 (stereo not drawn) | inactive | –
90 | CCCOc1ccc(C(=O)CCC(=O)OC(C)C(=O)Nc2ccc(NC(C)=O)cc2)cc1 (stereo not drawn) | inactive | –
91 | Cc1ccc(S(=O)(=O)N2CCC(N3CCCCCC3)CC2)cc1 | inactive | –
92 | COc1ccccc1NC(=O)CSc1nnc(CNC(=O)c2ccccc2F)o1 | inactive | –
93 | C[C@H](NC(=O)C1CCN(S(=O)(=O)c2ccccc2)CC1)C(=O)NCc1ccccc1 | inactive | –
94 | Clc1ccc(C[n+]2cc(-c3ccc(Cl)cc3)n3c2CCC3)cc1 | 5.8 µM (active) | –
95 | CCN1C(=O)C(=O)N(CC(=O)Nc2cc(C)ccc2C)C1=O | inactive | –
96 | CCOC(=O)C1(Cc2ccccc2C)CCCN(C(=O)CN2C(=O)CSC2=O)C1 (stereo not drawn) | inactive | –
97 | Cc1ccc(-c2csc(NC(=O)c3cnccn3)n2)cc1C | inactive | –
98 | c1ccc(-c2cc(-c3ccccc3)[nH]n2)cc1 | inactive | –
99 | COc1ccc(C(=O)COC(=O)Cn2cnc3c2c(=O)n(C)c(=O)n3C)c(OC)c1 | inactive | –
100 | Cc1ccc(-n2c(SCC(=O)N3CCC(C(=O)O)CC3)nc3ccccc3c2=O)cc1C | inactive | –
101 | COc1ccc(NC(=O)N2CC3(CCN(C(=O)c4cccn4C)CC3)C2)cc1 | inactive | –
102 | CCOC(=O)C1=C(O)CSC1=Nc1cccc(Cl)c1 | inactive | –
103 | Cc1ccc(NC(=O)NC(=O)CSc2nnc(-c3ccc(OC(F)F)cc3)n2N)c(C)c1 | inactive | –

— PubChem BioAssay AID686978 (National Center for Advancing Translational Sciences (NCATS), 2013)
